PubChem BioAssay (NCI)
Where “and” joins values, the source holds several entries; their conditions need not be identical. Identical values can stand only once. Compounds without any hit were thinned out: in the full panel of roughly 83,000, 20% have a hit.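 Each cell line was grown in a 96-well plate and treated with one concentration of compound for 48 hours. Values below 10 were considered active.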 Calls of active or inactive are those of the source.

Legend:
Test in all cases: NCI-60 one-dose screen, 48 h (100 = growth as untreated, 0 = no growth, -100 = all killed)
[1] = tested on: NCI-H23 lung
[2] = tested on: NCI-H226 lung
[3] = tested on: NCI-H322M lung
[4] = tested on: HOP-62 NSCLC
[5] = tested on: NCI-H460 lung
[6] = tested on: HOP-92 NSCLC
[7] = tested on: NCI-H522 lung; conditions: 10 µM unless noted
[8] = tested on: A549/ATCC NSCLC
[9] = tested on: 786-0 renal
[10] = tested on: DU-145 prostate
[11] = tested on: K-562 leukemia
[12] = tested on: MALME-3M melanoma
[13] = tested on: MDA-MB-231 breast
[14] = tested on: RXF 393 renal
[15] = tested on: SF-268 CNS
[16] = tested on: SF-295 CNS
[17] = tested on: SF-539 CNS
[18] = tested on: UACC-257 melanoma; conditions: 10 µM unless noted
[19] = tested on: M14 melanoma
[20] = tested on: COLO 205 colon; conditions: 10 µM unless noted

Measured: growth

O=C(Nc1c(Cl)cccc1Cl)Oc1cccc2cccnc12
inactive: [1]; 10 µM 36.5% | [1]; 100 µM 20.2% | [2]; 10 µM 66.1% | [2]; 100 µM 13.9% | [3]; 10 µM 23.7% | [3]; 100 µM 25% | [4]; 10 µM 47.5% | [4]; 100 µM 28.8% | [5]; 10 µM 27.1% | [6]; 10 µM 53.2% | [6]; 100 µM 23.2% | [8]; 10 µM 38% | [8]; 100 µM 18.2% | [9]; 10 µM 72% | [9]; 100 µM 31.3% | [10]; 10 µM 82.5% | [10]; 100 µM 49.1% | [11]; 10 µM 11.3% | [11]; 100 µM 11.1% | [12]; 10 µM 52.8% | [12]; 100 µM 47.5% | [13]; 10 µM 49.5% | [13]; 100 µM 20.4% | [14]; 10 µM 73.3% | [14]; 100 µM 64.4% | [15]; 10 µM 51.4% | [15]; 100 µM 21.7% | [16]; 100 µM 19.6% | [17]; 10 µM 28.2% | [17]; 100 µM 22.9% | [19]; 10 µM 40% | [19]; 100 µM 12.3%
active: [5]; 100 µM 9% | [7] -4.33% [100 µM] | [16]; 10 µM -11.3% | [18] -8.59% [100 µM]

CCCCCCCCCCCCCCNCc1ccccc1
active: [20] -40.9%
inactive: [1]; 10 µM unless noted 75.7% | [2]; 10 µM unless noted 60.1% | [3]; 10 µM unless noted 106% | [4]; 10 µM unless noted 94.1% | [5]; 10 µM unless noted 77.4% | [6]; 10 µM unless noted 48.8% | [7] 75.8% | [8]; 10 µM unless noted 108% | [9]; 10 µM unless noted 67.8% | [10]; 10 µM unless noted 81% | [11]; 10 µM unless noted 23.8% | [12]; 10 µM unless noted 92.6% | [13]; 10 µM unless noted 54.4% | [14]; 10 µM unless noted 82.3% | [15]; 10 µM unless noted 94.7% | [16]; 10 µM unless noted 97.7% | [17]; 10 µM unless noted 83.2% | [18] 99.4% | [19]; 10 µM unless noted 81.8%

CNc1ccc(N)cc1
inactive: [1]; 10 µM unless noted 103% | [2]; 10 µM unless noted 96.4% | [3]; 10 µM unless noted 103% | [4]; 10 µM unless noted 106% | [5]; 10 µM unless noted 106% | [6]; 10 µM unless noted 135% | [7] 87.5% | [8]; 10 µM unless noted 111% | [9]; 10 µM unless noted 110% | [20] 141% | [10]; 10 µM unless noted 121% | [11]; 10 µM unless noted 135% | [12]; 10 µM unless noted 98.1% | [13]; 10 µM unless noted 99% | [14]; 10 µM unless noted 214% | [15]; 10 µM unless noted 114% | [16]; 10 µM unless noted 108% | [17]; 10 µM unless noted 96.8% | [18] 137% | [19]; 10 µM unless noted 112%

O=C1N[C@H]2[C@H](CS[C@H]2CCCCC(=O)N(CCP(c2ccccc2)c2ccccc2)CCP(c2ccccc2)c2ccccc2)N1
inactive: [1]; 10 µM unless noted 67.8% | [2]; 10 µM unless noted 89.5% | [3]; 10 µM unless noted 79.2% | [4]; 10 µM unless noted 80.3% | [5]; 10 µM unless noted 41.3% | [6]; 10 µM unless noted 56.1% | [7] 57.6% | [8]; 10 µM unless noted 76.6% | [9]; 10 µM unless noted 82.8% | [20] 29.9% | [10]; 10 µM unless noted 95.6% | [11]; 10 µM unless noted 69.3% | [12]; 10 µM unless noted 91.7% | [13]; 10 µM unless noted 80.9% | [14]; 10 µM unless noted 96.5% | [15]; 10 µM unless noted 88.8% | [16]; 10 µM unless noted 83.6% | [17]; 10 µM unless noted 99.5% | [18] 79.6% | [19]; 10 µM unless noted 97.3%

CC1=CC(O)C2CC1C2(C)C (stereo unspecified)
inactive: [1]; 10 µM unless noted 112% and 110% | [2]; 10 µM unless noted 98.1% and 97.9% | [3]; 10 µM unless noted 101% and 97.1% | [4]; 10 µM unless noted 93.4% and 102% | [5]; 10 µM unless noted 108% | [6]; 10 µM unless noted 100% and 78.2% | [7] 86.2% and 92% | [8]; 10 µM unless noted 91.9% and 106% | [9]; 10 µM unless noted 95.7% and 110% | [20] 94.5% and 112% | [10]; 10 µM unless noted 108% and 122% | [11]; 10 µM unless noted 96.6% and 93.4% | [12]; 10 µM unless noted 97.6% and 107% | [13]; 10 µM unless noted 99.1% and 110% | [14]; 10 µM unless noted 115% and 104% | [15]; 10 µM unless noted 104% and 113% | [16]; 10 µM unless noted 103% | [17]; 10 µM unless noted 99.8% and 110% | [18] 95.9% and 110% | [19]; 10 µM unless noted 97.3% and 109%

N#CSCc1c(Cl)cccc1Cl
inactive: [1]; 10 µM unless noted 34.7% | [2]; 10 µM unless noted 99.3% | [3]; 10 µM unless noted 97.9% | [4]; 10 µM unless noted 79.1% | [5]; 10 µM unless noted 106% | [6]; 10 µM unless noted 53.7% | [7] 43.8% | [8]; 10 µM unless noted 97.6% | [9]; 10 µM unless noted 71.5% | [20] 49.6% | [10]; 10 µM unless noted 21% | [11]; 10 µM unless noted 83.8% | [12]; 10 µM unless noted 47.1% | [13]; 10 µM unless noted 80.4% | [14]; 10 µM unless noted 50.1% | [15]; 10 µM unless noted 53.3% | [16]; 10 µM unless noted 94.8% | [17]; 10 µM unless noted 88.5% | [18] 79.5%
active: [19]; 10 µM unless noted 9.86%
